# HT1080 IDH1KD tx – qHTS for induction of synthetic lethality in tumor cells producing 2HG: qHTS for the HT-1080-IDH1KD cell line; AID 686971, 2013; Potency, µM (top dose mostly 46.1 µM), for inactives: at the highest dose activity, negative = toxicity, hits mostly cytotoxic; actives 2% (n = 360,000); HT-1080 IDH1 knockdown viability, ATP luminescence, 48 h;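 note: 0% = DMSO wells and -100% = cell-free medium wells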
#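 HT-1080-IDH1KD cells (IDH1 knocked down), 750/well in RPMI with 5% FBS, treated with compound 48 h at 37 degrees C. Viability by CellTiter-Glo luminescence, normalised to DMSO and no-cell wells; concentration-response curves classed.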
# KB-3-1 tox – qHTS assay for MDR1-selective chemotherapeutics: Primary screen using the parental adenocarcinoma cell KB-3-1. actives 1.4% (n = 400,000). KB-3-1 viability, CellTiter-Glo ATP luminescence, 72 h. AID 1347075, 2019. Potency, µM (highest dose often 46.1 µM), most hits filed as cytotoxic; note: % is set by controls: 0 for no effect and ±100 for the full control effect; nearly all actives have a fitted effect of over 60% in size
#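 Multi-concentration cytotoxicity screen in KB-3-1 cells grown in DMEM lacking phenol red with 10% FBS. After 72 h at 37 °C with compound, ATP-dependent luminescence was recorded.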
# MCF10A rerep – A quantitative high throughput screen for small molecules that induce DNA re-replication in MCF 10a normal breast cells | actives 2.9% (n = 350,000) | Potency, µM (highest dose often 46.1 µM), inactives show at the top dose activity, positive = re-replication, usual class: activators | MCF 10A DNA re-replication, Hoechst nuclear intensity, 48 h | AID 624296, 2012; note: % of control where 0% means no effect; nearly all actives have a fitted effect of over 50% in size
# KB-V1 cytotox – qHTS assay for MDR1-selective chemotherapeutics: Primary screen using the drug-selected MDR subline cells KB-V1; KB-V1 MDR cells viability, CellTiter-Glo, 72 h; Potency, µM (highest dose often 46.1 µM), hits mostly cytotoxic; actives 3.4% (n = 400,000); note: % is set by controls: 0 for no effect and ±100 for the full control effect; nearly all actives have a fitted effect of over 60% in size
#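 Cytotoxicity toward P-gp-expressing KB-V1 cells was determined as loss of CellTiter-Glo luminescence after 72 h at 37 degrees C. Compounds were tested in quantitative HTS format across a concentration range, with curves fitted to normalized data.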
# SW480 rereplic – A quantitative high throughput screen for small molecules that induce DNA re-replication in SW480 colon adenocarcinoma cells; SW480 DNA re-replication, Hoechst DNA content imaging, 48 h; Potency, µM (top dose mostly 46.1 µM), inactives show top-dose re-replication activation, most hits filed as activators; actives 1.8% (n = 340,000); AID 624297, 2012; note: % of control where 0% means no effect; nearly all actives have a fitted effect of over 55% in size
#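 Image-based DNA-content assay: after two days of treatment, nuclei were labelled with the DNA dye Hoechst and imaged, and hits were compounds raising the count of nuclei showing high fluorescence intensity.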
# HT1080NT lethal – qHTS for induction of synthetic lethality in tumor cells producing 2HG: qHTS for the HT-1080-NT fibrosarcoma cell line; HT-1080-NT fibrosarcoma viability, CellTiter-Glo ATP luminescence, 48 h; Potency, µM (top dose mostly 46.1 µM), inactives show at the highest dose activity, negative = less viability, most hits filed as cytotoxic; actives 1.6% (n = 360,000); AID 686970, 2013;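 note: NT is the 2HG producing partner of a matched IDH1 knockdown line; 0% = DMSO-treated cells and -100% = media-only wells without cells; nearly all actives have a fitted effect of over 55% in size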
#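 Toxicity toward the 2HG-producing NT line was scored as %Activity, normalised to DMSO and no-cell wells, from CellTiter-Glo luminescence after 48 hours' treatment.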
# * = called active by the depositor; i = inactive; ? = inconclusive; / = no result shown; ! = repeats disagree; [ ] = remark or other dose. Rows were chosen to be rich in hits. Some 8% of all compounds tested hit in one or more screens of this group. Calls come from the whole dose curve; as a rule, active = well fitted curve in the direction sought with a large enough effect; inconclusive = small, poorly fitted or top-dose-only effect, or another doubt; inactive = no such curve, though single readings can be large; an effect the other way counts as inactive or inconclusive. Potency is the fitted concentration of half-maximal effect.
SMILES,HT1080 IDH1KD tx,KB-3-1 tox,MCF10A rerep,KB-V1 cytotox,SW480 rereplic,HT1080NT lethal
c1ccc(-c2nc(-c3cnc4ccccc4n3)cs2)cc1,/,?,/,i,/,/
O=C1OCCN1C(=O)[C@H]1[C@H](c2ccc(F)cc2)C(c2ccc(F)cc2)=NN1c1ccccc1,-16%,i,5.8µM*,i,18µM*,-13%
COc1ccc(C2=NN(C(N)=S)C(c3ccccc3)C2)cc1 (stereo not drawn),?,i,-1%,?,?,-26%
CCOc1ccc(S(=O)(=O)Nc2cccc(N(C)S(C)(=O)=O)c2)cc1,-4%,i,2%,i,-4%,-4%
O=C(CCCN1C(=O)/C(=C\c2ccccc2)SC1=S)Nc1ccc(C(=O)O)cc1,-4%,i,9%,?,-3%,-7%
COc1ccc(CNS(=O)(=O)c2cc(-c3cc(C)no3)ccc2OC)cc1OC,11%,?,0%,i,-35%,10%
CCCOc1cccc(-c2nn(-c3ccccc3)cc2/C=C(\C#N)C(=O)NCCCn2ccnc2)c1,-21%,i,?,18µM*,?,-13%
Cn1nc(C(=O)Nc2nc(-c3ccccn3)cs2)c2ccccc2c1=O,-11%,i,16%,1.3µM*,1%,0%
CCN1CCCC1CNC(=O)c1ccc(Sc2ccccc2Cl)c([N+](=O)[O-])c1 (stereo not drawn),?,i,?,i,-5%,26µM*
Cc1ccc(Cn2c(=O)c3cccnc3n(CC(=O)Nc3cc(Cl)ccc3C)c2=O)cc1,/,i,/,i,/,/
COc1ccc(C(=O)NCCS(=O)(=O)NCc2ccc3c(c2)OCO3)cc1,8%,i,-1%,i,-3%,3%
COc1ccccc1NS(=O)(=O)c1cccc(NC(=O)Nc2ccc(Cl)cc2)c1,18µM*,?,?,?,?,?
c1cc(CN2CCCCC2)cc(OCCCNc2nc3ccccc3s2)c1,?,i,?,?,?,?
CC(C)(C)OC(=O)CNC(=O)c1[nH]cnc1C(=O)Nc1ccc(CNC(=O)OC(C)(C)C)cc1,21µM*,?,?,?,-8%,?
O=C(NCC1CCCO1)C(C(=O)c1ccccc1)n1ccccc1=O (stereo not drawn),10%,i,-191%[0.0737 µM],?,-13%,-1%
CCN(CC)C(=S)NC(=O)Cc1ccccc1,8%,i,-3%,i,5%,10%
CCOC(=O)Cn1c(S(=O)(=O)Cc2ccc(Cl)cc2)nc(-c2ccccc2)c1-c1ccccc1,?,?,?,7.3µM*,8%,?
CN(C)C/C=C/C(O)(c1ccccc1)c1ccccc1,0%,i,16µM*,i,4%,0%
O=C(N/N=C1\CCc2ccccc21)c1ccccc1O,?,i,-7%,21µM*,2%,?
CCc1ccc(Sc2cc(C(=O)NCCCN3CCC(C)CC3)c3ccccc3n2)cc1,/,i,/,i,/,/
CCOc1ccc(C(=O)c2cn(CC(=O)Nc3cccc(OC)c3)c3cc4c(cc3c2=O)OCCO4)cc1,/,?,/,i,/,/
CCC(C)Sc1cc(-c2nc3ccc(Cl)cn3c2NC2CCCCC2)ccc1OC (stereo not drawn),2%,?,?,10µM*!,?,-9%
Cc1ccc2nc(C3CCCCC3)c(CC(C)(C)C)n2c1,?,i,/,i,/,16µM*
COC(=O)c1cc(NC(=O)c2cc3sccc3n2Cc2ccc(Cl)cc2)cc(C(=O)OC)c1,/,i,/,i,/,/
COc1ccc(OC)c(C2=CC(=O)C[C@H](c3ccc4c(c3)OCO4)C2)c1,?,10µM*,?,?,?,?
SMILES,HT1080 IDH1KD tx,KB-3-1 tox,MCF10A rerep,KB-V1 cytotox,SW480 rereplic,HT1080NT lethal
COC(=O)c1c(NS(=O)(=O)c2ccc3ccccc3c2)sc2c1CCCC2,?,i,?,16µM*,5%,-19%
CC(Sc1nc2ccccc2c(=O)n1C)C(=O)Nc1ccc2c(c1)OCCO2 (stereo not drawn),-4%,?,?,i,?,?
CCCN(CCC)CCCNc1ccc(C(=O)Nc2cccc(OC)c2)cc1[N+](=O)[O-],21µM*,i,13%,i,?,?
N#Cc1ccccc1CN1C(=O)c2ccccc2Sc2ccc(C(=O)OCc3ccco3)cc21,/,i,/,?,/,/
CCOc1cc(C(=O)NCc2ccc(C)cc2)ccc1OCC(=O)N1CCOCC1,3%,i,-6%,i,5%,5%
COc1ccccc1CNc1nc(NCc2ccc3occc3c2)c2sccc2n1,?,i,/,i,/,16µM*
O=C(Cc1ccc(-c2ccccc2)cc1)NCc1cccnc1,8.2µM*,15µM*,12µM*,?,23µM*,?
c1ccc(CN=C(NCc2ccccc2)NCc2ccccc2)cc1,16µM*,?,?,i,?,?
O=Cc1ccccc1OCCOc1ccccc1C=O,7.1µM*,i,17%,i,?,10µM*
Cc1cccc(N2CCN(C(=O)COc3ccc4c(c3)CCC4)CC2)c1C,-4%,?,?,21µM*,-72%,0%
COc1cc2c(=O)c(S(=O)(=O)c3ccc(F)cc3)cn(Cc3ccccc3C)c2cc1OC,/,i,/,i,/,/
C[C@H](CO)N1C[C@H](C)[C@@H](CN(C)C(=O)Nc2ccc(C(F)(F)F)cc2)Oc2c(NC(=O)Nc3ccc(C(F)(F)F)cc3)cccc2C1=O,?,16µM*,?,?,-4%,?
O=C(OCc1ccc(O)cc1)c1c(-c2ccsc2)oc2ccc(N3CCOCC3)cc12,?,?,21µM*,?,21µM*,?
CO/N=C/C(=N\Nc1ccccc1)C(=O)c1ccccc1,-2%,i,-11%,?,1%,0%
Nc1cccc(-c2nc3ccc(C(=O)c4ccccc4)cc3[nH]2)c1,10µM*,6.5µM*,?,3.7µM*,18µM*,13µM*
O=C1CC(c2ccc3c(c2)OCCO3)Oc2ccccc21 (stereo not drawn),-3%,i,?,i,?,16%
O=P(O)(CCc1ccncc1)CN1CCCCC1,23%,i,5.8µM*,i,?,?
